Laboratory results published in PubChem BioAssay (NCI).
About 79,000 compounds went through this panel and 15% of them were active in at least one assay; those are over-represented in the sample as a whole. The source made the active and inactive calls. No stated cut-off is given here; in the data, active means growth inhibition above about 70%; inactive means the rest.

Columns and labels:
[1] = NCI Yeast Anticancer Drug Screen. Data for the mec2-1 strain (AID 157); conditions: S. cerevisiae mec2-1 strain, active compounds read high
Procedure, shortened: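 Vehicle-treated cultures served as reference for growth inhibition of compound-exposed mec2-1 yeast.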

[2] = NCI Yeast Anticancer Drug Screen. Data for the rad14 strain (AID 159);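 further: 0% = growth of vehicle-treated control cultures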; conditions: S. cerevisiae rad14 strain growth inhibition, active compounds read high
Procedure, shortened: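 Test compounds were applied to a repair-deficient yeast strain. Its growth was then compared with that of cultures given vehicle alone, and inhibition was expressed relative to those controls.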

[3] = NCI Yeast Anticancer Drug Screen. Data for the sgs1 mgt1 strain (AID 161);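 further: 0% = growth of cultures given vehicle only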; conditions: S. cerevisiae sgs1 mgt1 strain, active compounds read high
Procedure, shortened: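 Read-out: growth inhibition vs vehicle controls. Cells: mutant yeast strain deficient in DNA damage repair.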

[4] = NCI Yeast Anticancer Drug Screen. Data for the cln2 rad14 strain (AID 165);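 further: 0% = growth equal to vehicle treated cultures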; conditions: S. cerevisiae cln2 rad14 strain, active compounds read high
Procedure, shortened: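 Each compound was tested on cln2 rad14 yeast. Inhibition of growth was calculated against vehicle-exposed controls.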

[5] = NCI Yeast Anticancer Drug Screen. Data for the bub3 strain (AID 167); conditions: S. cerevisiae bub3 mutant strain, active compounds read high
Procedure, shortened: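 Yeast carrying a defined mutation is treated with each compound, and growth is compared with that of vehicle-exposed cells to give inhibition.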

[6] = NCI Yeast Anticancer Drug Screen. Data for the wt2 strain (AID 169);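 further: 0% = growth of vehicle-treated yeast cultures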; conditions: S. cerevisiae wt2 strain growth inhibition, active compounds read high
Procedure, shortened: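 Inhibition of yeast growth was determined after compound treatment, normalised to controls receiving only vehicle.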

[7] = NCI Yeast Anticancer Drug Screen. Data for the mlh1 strain (AID 171);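 further: 0% = growth of vehicle-treated control cultures of the same strain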; conditions: S. cerevisiae mlh1 strain growth inhibition, active compounds read high
Procedure, shortened: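 Vehicle-normalised growth inhibition of a repair- or checkpoint-altered yeast strain following compound treatment.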

[8] = NCI Yeast Anticancer Drug Screen. Data for the sgs1 strain (AID 173);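 further: 0% = growth of vehicle-only control cultures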; conditions: S. cerevisiae sgs1 mutant, active compounds read high
Procedure, shortened: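 Screen format: yeast with repair or checkpoint alterations, compound exposure, growth read relative to vehicle.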

[9] = NCI Yeast Anticancer Drug Screen. Data for the mlh1 rad18 strain (AID 175); conditions: S. cerevisiae mlh1 rad18 strain growth inhibition, active compounds read high
Procedure, shortened: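 Vehicle-treated cultures served as the reference for growth inhibition in a yeast strain carrying DNA damage repair alterations exposed to each compound.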

[10] = NCI Yeast Anticancer Drug Screen. Data for the rad18 strain (AID 177); conditions: S. cerevisiae rad18 mutant growth inhibition, active compounds read high
Procedure, shortened: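 Test articles were incubated with altered yeast defective in DNA damage repair. Results are given as inhibition of growth versus vehicle.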

[11] = NCI Yeast Anticancer Drug Screen. Data for the rad52 strain (AID 147);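 further: 0% = growth of vehicle-treated control cultures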; conditions: S. cerevisiae rad52 mutant growth inhibition, active compounds read high
Procedure, shortened: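 Vehicle-treated cultures served as the reference for growth inhibition of compound-exposed yeast bearing a DNA repair mutation.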

[12] = NCI Yeast Anticancer Drug Screen. Data for the wt1 strain (AID 149);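 further: 0% = growth of vehicle-treated wt1 cultures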; conditions: S. cerevisiae wt1 strain (SPY 50644) growth inhibition, active compounds read high
Procedure, shortened: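 wt1 yeast, compound-treated; % growth inhibition vs vehicle control.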

[13] = NCI Yeast Anticancer Drug Screen. Data for the rad50EPP+ strain (AID 151);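 further: 0% = growth of vehicle-treated control cultures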; conditions: S. cerevisiae rad50 mutant strain, active compounds read high
Procedure, shortened: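 In this screen, rad50EPP+ yeast were exposed to compounds. Growth inhibition was scored against vehicle-treated controls.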

[14] = NCI Yeast Anticancer Drug Screen. Data for the mgt1 strain (AID 153); conditions: S. cerevisiae mgt1 mutant growth inhibition, active compounds read high
Procedure, shortened: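 mgt1 strain exposed; growth vs vehicle control recorded as inhibition.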

[15] = NCI Yeast Anticancer Drug Screen. Data for the rad50 strain (AID 155);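 further: 0% = growth of vehicle-only cultures of the same strain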; conditions: S. cerevisiae rad50 strain growth inhibition, active compounds read high
Procedure, shortened: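 Genetically altered yeast (DNA repair pathway); compound treatment; growth inhibition vs vehicle ctrl.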

[16] = NCI Yeast Anticancer Drug Screen. Data for the CLN2oe strain (AID 163);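 further: 0% = growth of vehicle-only control cultures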; conditions: S. cerevisiae CLN2oe strain, active compounds read high
Procedure, shortened: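 Inhibition relative to vehicle-treated yeast is reported. Cells: strain with genetic alteration in cell-cycle control, grown with compound.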

[17] = at 5.0 µM (retest, dose inferred, filed as 0.5)
[18] = at 50.0 µM (retest, dose inferred, filed as 5.0)

Measured: growth inhibition

CN1Cc2ccccc2/C=C\c2ccccc21
active: [3]; [18] 90% | [5]; [18] 87% | [9]; [18] 89% | [10]; at 100.0 µM 78%
inactive: [1]; [17] -47% | [1]; at 11.0 µM 1% | [1]; at 33.0 µM 1% | [1]; [18] 67% | [1]; at 50.0 µM 34.3% | [1]; at 100.0 µM -3% | [2]; at 1.2 µM -3% | [2]; at 3.7 µM -2% | [2]; at 11.0 µM 1% | [2]; at 33.0 µM 14% | [2]; at 100.0 µM 43% | [3]; [17] -57% | [3]; at 50.0 µM -5.4% | [4]; [17] -57% | [4]; [18] 18% | [4]; at 50.0 µM -30.4% | [5]; at 1.2 µM -2% | [5]; at 3.7 µM -1% | [5]; [17] -66% | [5]; at 11.0 µM 1% | [5]; at 33.0 µM 12% | [5]; at 50.0 µM -15.8% | [5]; at 100.0 µM 35% | [6]; at 1.2 µM 0% | [6]; at 3.7 µM 1% | [6]; at 11.0 µM 0% | [6]; at 33.0 µM -4% | [6]; at 100.0 µM 25% | [7]; at 1.2 µM 9% | [7]; at 3.7 µM 1% | [7]; at 11.0 µM -1% | [7]; at 33.0 µM -3% | [7]; at 100.0 µM 33% | [8]; at 1.2 µM 2% | [8]; at 3.7 µM 3% | [8]; at 11.0 µM 2% | [8]; at 33.0 µM 23% | [8]; at 100.0 µM 58% | [9]; [17] -109% | [9]; at 50.0 µM 22.6% | [10]; at 1.2 µM 0% | [10]; at 3.7 µM 2% | [10]; at 11.0 µM 15% | [10]; at 33.0 µM 47%

O=C(CCCN1CCC2(CC1)CC(=O)N(N1CCCCCC1)C2=O)c1ccc(F)cc1
inactive: [11]; at 1.2 µM 23% | [11]; at 3.7 µM 34% | [11]; at 11.0 µM 46% | [11]; at 33.0 µM 53% | [11]; at 100.0 µM 65% | [12]; at 1.2 µM 11% | [12]; at 3.7 µM 24% | [12]; at 11.0 µM 25% | [12]; at 33.0 µM 34% | [12]; at 100.0 µM 41% | [13]; at 1.2 µM -2% | [13]; at 3.7 µM -2% | [13]; at 11.0 µM -1% | [13]; at 33.0 µM -1% | [13]; at 100.0 µM 0% | [14]; at 1.2 µM 32% | [14]; at 3.7 µM 45% | [14]; at 11.0 µM 67% | [15]; at 1.2 µM 29% | [15]; at 3.7 µM 26% | [15]; [17] 14% | [15]; at 11.0 µM 33% | [15]; at 33.0 µM 49% | [15]; [18] 46% | [15]; at 100.0 µM 61% | [1]; at 1.2 µM 25% | [1]; at 3.7 µM 28% | [1]; [17] 13% | [1]; at 11.0 µM 31% | [1]; at 33.0 µM 40% | [1]; [18] 41% | [1]; at 50.0 µM 45.8% | [1]; at 100.0 µM 45% | [2]; at 1.2 µM 45% | [2]; at 3.7 µM 51% | [2]; at 11.0 µM 64% | [16]; at 1.2 µM 49% | [16]; at 3.7 µM 45% | [16]; at 11.0 µM 58% | [4]; [17] 63% | [5]; at 1.2 µM 40% | [5]; at 3.7 µM 41% | [5]; [17] 36% | [5]; at 11.0 µM 51% | [5]; at 33.0 µM 61% | [5]; [18] 41% | [5]; at 100.0 µM 66% | [6]; at 1.2 µM 20% | [6]; at 3.7 µM 32% | [6]; at 11.0 µM 41% | [6]; at 33.0 µM 53% | [6]; at 100.0 µM 68% | [7]; at 1.2 µM 25% | [7]; at 3.7 µM 30% | [7]; at 11.0 µM 41% | [7]; at 33.0 µM 52% | [7]; at 100.0 µM 63% | [9]; [17] 25% | [9]; [18] 56% | [10]; at 1.2 µM 29% | [10]; at 3.7 µM 49% | [10]; at 11.0 µM 57% | [10]; at 33.0 µM 66% | [10]; at 100.0 µM 65%
active: [14]; at 33.0 µM 75% | [14]; at 100.0 µM 89% | [15]; at 50.0 µM 80.8% | [2]; at 33.0 µM 73% | [2]; at 100.0 µM 87% | [16]; at 33.0 µM 71% | [16]; at 100.0 µM 79% | [4]; [18] 82% | [4]; at 50.0 µM 72% | [5]; at 50.0 µM 73.3% | [9]; at 50.0 µM 76%

CCCCCCCCCCCCCC[N+](C)(CC(=O)[O-])Cc1ccccc1 (stereo not drawn)
active: [11]; at 11.0 µM 99% | [11]; at 33.0 µM 98% | [11]; at 100.0 µM 99% | [12]; at 11.0 µM 99% | [12]; at 100.0 µM 99% | [13]; at 11.0 µM 99% | [13]; at 33.0 µM 99% | [13]; at 100.0 µM 98% | [14]; at 11.0 µM 100% | [14]; at 33.0 µM 99% | [14]; at 100.0 µM 99% | [15]; at 11.0 µM 99% | [15]; at 33.0 µM 99% | [15]; [18] 99% | [15]; at 50.0 µM 98.8% | [15]; at 100.0 µM 99% | [1]; at 11.0 µM 99% | [1]; at 33.0 µM 99% | [1]; [18] 100% | [1]; at 50.0 µM 99.1% | [1]; at 100.0 µM 99% | [2]; at 11.0 µM 100% | [2]; at 33.0 µM 99% | [2]; at 100.0 µM 99% | [3]; [18] 99% | [3]; at 50.0 µM 98.8% | [4]; [18] 99% | [4]; at 50.0 µM 93.8% | [5]; at 11.0 µM 99% | [5]; at 33.0 µM 99% | [5]; [18] 99% | [5]; at 50.0 µM 98.9% | [5]; at 100.0 µM 98% | [6]; at 11.0 µM 100% | [6]; at 100.0 µM 99% | [7]; at 11.0 µM 99% | [7]; at 33.0 µM 99% | [7]; at 100.0 µM 99% | [8]; at 11.0 µM 99% | [8]; at 33.0 µM 99% | [8]; at 100.0 µM 99% | [10]; at 11.0 µM 99% | [10]; at 33.0 µM 99% | [10]; at 100.0 µM 99%
inactive: [11]; at 1.2 µM 2% | [11]; at 3.7 µM 23% | [12]; at 1.2 µM -1% | [12]; at 3.7 µM 1% | [12]; at 33.0 µM 54% | [13]; at 1.2 µM 5% | [13]; at 3.7 µM 32% | [14]; at 1.2 µM 2% | [14]; at 3.7 µM 26% | [15]; at 1.2 µM 8% | [15]; at 3.7 µM 50% | [15]; [17] 8% | [1]; at 1.2 µM -2% | [1]; at 3.7 µM 3% | [1]; [17] 32% | [2]; at 1.2 µM 10% | [2]; at 3.7 µM 30% | [3]; [17] 13% | [4]; [17] 9% | [5]; at 1.2 µM -1% | [5]; at 3.7 µM 10% | [5]; [17] 2% | [6]; at 1.2 µM -6% | [6]; at 3.7 µM 9% | [6]; at 33.0 µM 60% | [7]; at 1.2 µM 2% | [7]; at 3.7 µM 31% | [8]; at 1.2 µM 2% | [8]; at 3.7 µM 30% | [10]; at 1.2 µM 3% | [10]; at 3.7 µM 23%
